{"source": "paper PMC8384837", "about": "“Expanding the binding specificity for RNA recognition by a PUF domain”", "assay_in_all_cases": "yeast three-hybrid, YBZ-1, SC-Leu-His + 0.5 mM 3-AT, 4 days", "conditions_in_all_cases": "tags: N-Gal4 AD-HA kept; label: inside an RPR1-promoter hybrid RNA with tandem MS2 sites; ssRNA", "key": {"PUM1 PUF domain R8-RFE": {"target": "PUM1 PUF domain R8-RFE (Homo sapiens, UniProt Q14671 828-1176, N1122R;Y1123F;Q1126E)", "sequence (Q14671 828-1176 N1122R/Y1123F/Q1126E)": "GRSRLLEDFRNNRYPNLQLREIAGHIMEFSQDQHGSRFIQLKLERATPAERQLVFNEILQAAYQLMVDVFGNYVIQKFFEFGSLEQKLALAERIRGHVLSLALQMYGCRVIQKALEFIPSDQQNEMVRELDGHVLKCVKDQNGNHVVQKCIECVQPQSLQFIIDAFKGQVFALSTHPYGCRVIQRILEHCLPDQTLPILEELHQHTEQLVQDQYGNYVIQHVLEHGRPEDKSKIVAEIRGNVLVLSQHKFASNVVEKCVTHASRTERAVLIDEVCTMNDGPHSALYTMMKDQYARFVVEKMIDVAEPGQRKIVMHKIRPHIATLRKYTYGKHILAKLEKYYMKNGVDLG", "method_in_brief": "(§1)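 Pumilio-1 PUF domain libraries, randomized (NNK) at the three base-contacting residues of each repeat, were co-expressed with matching RNA elements from a centromeric plasmid in strain YBZ-1 (LexA–MS2 coat fusion, HIS3 reporter). Transformants were plated on SC-Leu (input) and SC-Leu-His + 0.5 mM 3-AT (selection) for four days, and repeat regions were PCR-amplified and Illumina-sequenced. The interaction score is the log2 change in variant frequency from input to selection, with pseudocount 1 where absent.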"}, "PUM1 PUF domain R8-NWE": {"target": "PUM1 PUF domain R8-NWE (Homo sapiens, UniProt Q14671 828-1176, Y1123W;Q1126E)", "sequence (Q14671 828-1176 Y1123W/Q1126E)": "as the sequence (Q14671 828-1176 N1122R/Y1123F/Q1126E) above, with R295N, F296W counted along it", "method_in_brief": "as §1"}, "PUM1 PUF domain R4-VRT": {"target": "PUM1 PUF domain R4-VRT (Homo sapiens, UniProt Q14671 828-1176, N971V;H972R;Q975T)", "sequence (Q14671 828-1176 N971V/H972R/Q975T)": "as the sequence (Q14671 828-1176 N1122R/Y1123F/Q1126E) above, with N144V, H145R, Q148T, R295N, F296Y, E299Q counted along it", "method_in_brief": "as §1"}, "PUM1 PUF domain R3-VRV": {"target": "PUM1 PUF domain R3-VRV (Homo sapiens, UniProt Q14671 828-1176, C935V;Q939V)", "sequence (Q14671 828-1176 C935V/Q939V)": "as the sequence (Q14671 828-1176 N1122R/Y1123F/Q1126E) above, with C108V, Q112V, R295N, F296Y, E299Q counted along it", "method_in_brief": "as §1"}, "PUM1 PUF domain R1-KTE": {"target": "PUM1 PUF domain R1-KTE (Homo sapiens, UniProt Q14671 828-1176, S863K;R864T;Q867E)", "sequence (Q14671 828-1176 S863K/R864T/Q867E)": "as the sequence (Q14671 828-1176 N1122R/Y1123F/Q1126E) above, with S36K, R37T, Q40E, R295N, F296Y, E299Q counted along it", "method_in_brief": "as §1"}, "PUM1 PUF domain R5-RGT": {"target": "PUM1 PUF domain R5-RGT (Homo sapiens, UniProt Q14671 828-1176, C1007R;R1008G;Q1011T)", "sequence (Q14671 828-1176 C1007R/R1008G/Q1011T)": "as the sequence (Q14671 828-1176 N1122R/Y1123F/Q1126E) above, with C180R, R181G, Q184T, R295N, F296Y, E299Q counted along it", "method_in_brief": "as §1"}, "PUM1 PUF domain R3-YCD": {"target": "PUM1 PUF domain R3-YCD (Homo sapiens, UniProt Q14671 828-1176, C935Y;R936C;Q939D)", "sequence (Q14671 828-1176 C935Y/R936C/Q939D)": "as the sequence (Q14671 828-1176 N1122R/Y1123F/Q1126E) above, with C108Y, R109C, Q112D, R295N, F296Y, E299Q counted along it", "method_in_brief": "as §1"}, "PUM1 PUF domain R3-LSN": {"target": "PUM1 PUF domain R3-LSN (Homo sapiens, UniProt Q14671 828-1176, C935L;R936S;Q939N)", "sequence (Q14671 828-1176 C935L/R936S/Q939N)": "as the sequence (Q14671 828-1176 N1122R/Y1123F/Q1126E) above, with C108L, R109S, Q112N, R295N, F296Y, E299Q counted along it", "method_in_brief": "as §1"}, "PUM1 PUF domain R7-RSL": {"target": "PUM1 PUF domain R7-RSL (Homo sapiens, UniProt Q14671 828-1176, S1079R;N1080S;E1083L)", "sequence (Q14671 828-1176 S1079R/N1080S/E1083L)": "as the sequence (Q14671 828-1176 N1122R/Y1123F/Q1126E) above, with S252R, N253S, E256L, R295N, F296Y, E299Q counted along it", "method_in_brief": "as §1"}}}
{"sequence": "GGCUAGAACUAGUGGAUCCCCCGGCGCCCGGCGGCUCGAGCCCGGGUAAGUGUAAAUAGUCUGCAUGCCGCCGGGCGCCAUGCCUGCAGGUCGACUCUAGAAAACAUG", "values": [{"measurement": "binding signal", "setting": "PUM1 PUF domain R8-RFE", "result": "2.4 log2 enrichment (interaction score)"}, {"measurement": "binding signal", "setting": "PUM1 PUF domain R8-NWE", "result": "2.9 log2 enrichment (interaction score)"}, {"measurement": "binding signal", "setting": "PUM1 PUF domain R4-VRT", "result": "4.25 log2 enrichment (interaction score)"}, {"measurement": "binding signal", "setting": "PUM1 PUF domain R3-VRV", "result": "3.29 log2 enrichment (interaction score)"}]}
{"sequence": "GGCUAGAACUAGUGGAUCCCCCGGCGCCCGGCGGCUCGAGCCCGGGUAAGCGUAAAUAGUCUGCAUGCCGCCGGGCGCCAUGCCUGCAGGUCGACUCUAGAAAACAUG", "values": [{"measurement": "binding signal", "setting": "PUM1 PUF domain R8-RFE", "result": "3.87 log2 enrichment (interaction score)"}, {"measurement": "binding signal", "setting": "PUM1 PUF domain R8-NWE", "result": "1.64 log2 enrichment (interaction score)"}]}
{"sequence": "GGCUAGAACUAGUGGAUCCCCCGGCGCCCGGCGGCUCGAGCCCGGGUAAGUGUAAAUCGUCUGCAUGCCGCCGGGCGCCAUGCCUGCAGGUCGACUCUAGAAAACAUG", "values": [{"measurement": "binding signal", "setting": "PUM1 PUF domain R1-KTE", "result": "4.3 log2 enrichment (interaction score)"}]}
{"sequence": "GGCUAGAACUAGUGGAUCCCCCGGCGCCCGGCGGCUCGAGCCCGGGUAAGUGUCAAUAGUCUGCAUGCCGCCGGGCGCCAUGCCUGCAGGUCGACUCUAGAAAACAUG", "values": [{"measurement": "binding signal", "setting": "PUM1 PUF domain R5-RGT", "result": "5.24 log2 enrichment (interaction score)"}]}
{"sequence": "GGCUAGAACUAGUGGAUCCCCCGGCGCCCGGCGGCUCGAGCCCGGGUAAGUGUAAGUAGUCUGCAUGCCGCCGGGCGCCAUGCCUGCAGGUCGACUCUAGAAAACAUG", "values": [{"measurement": "binding signal", "setting": "PUM1 PUF domain R3-YCD", "result": "3.96 log2 enrichment (interaction score)"}, {"measurement": "binding signal", "setting": "PUM1 PUF domain R3-LSN", "result": "4.28 log2 enrichment (interaction score)"}]}
{"sequence": "GGCUAGAACUAGUGGAUCCCCCGGCGCCCGGCGGCUCGAGCCCGGGUAAGUCUAAAUAGUCUGCAUGCCGCCGGGCGCCAUGCCUGCAGGUCGACUCUAGAAAACAUG", "values": [{"measurement": "binding signal", "setting": "PUM1 PUF domain R7-RSL", "result": "2.11 log2 enrichment (interaction score)"}]}
{"sequence": "GGCUAGAACUAGUGGAUCCCCCGGCGCCCGGCGGCUCGAGCCCGGGUAAGUUUAAAUAGUCUGCAUGCCGCCGGGCGCCAUGCCUGCAGGUCGACUCUAGAAAACAUG", "values": [{"measurement": "binding signal", "setting": "PUM1 PUF domain R7-RSL", "result": "3.53 log2 enrichment (interaction score)"}]}
{"sequence": "GGCUAGAACUAGUGGAUCCCCCGGCGCCCGGCGGCUCGAGCCCGGGUAAGUGUAAUUAGUCUGCAUGCCGCCGGGCGCCAUGCCUGCAGGUCGACUCUAGAAAACAUG", "values": [{"measurement": "binding signal", "setting": "PUM1 PUF domain R3-LSN", "result": "2.89 log2 enrichment (interaction score)"}]}
